Data taken from PubChem BioAssay AID1159580 (chemical genetic matrix, 2015).
Hit rate of the full screen: of about 5,500 compounds, about 2,000 (36%) were called active. Inconclusive results (about 18%) are left out. Cut-off read from the data, not from the text of the source: active = normalized growth mostly below about 0.91 (no sharp cut-off); inconclusive = no clear call, values can overlap the other calls; inactive = mostly above about 0.92. Some of the results follow.

Assay: chemical genetic growth profiling, strain panel (AID 1159580);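 note: tested at 20 µM; growth read once vehicle control cultures reached saturation at 30 °C; 1 = growth at the plate median or of vehicle wells; lower values mean less growth of the strain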
Details: growth OD
[1] = S. cerevisiae deletion strains, locus YDL101C, strain DUN1, hits give low values
[2] = S. cerevisiae deletion strains, locus YHR030C, strain SLT2, hits give low values
[3] = S. cerevisiae deletion strains, locus YGR078C, strain PAC10, hits give low values
[4] = S. cerevisiae deletion strains, locus YMR263W, strain SAP30, hits give low values

Measured: normalized growth

OC(c1ccc(C(F)(F)F)cc1)c1cccc(C(F)(F)F)c1 (stereo unspecified)
active: S. cerevisiae deletion strains, locus YLR113W, strain HOG1, hits give low values 0.789 | S. cerevisiae deletion strains, locus YPL256C, strain CLN2, hits give low values 0.839
inactive: S. cerevisiae deletion strains, locus YAR019C, strain CDC15, hits give low values 0.972 | S. cerevisiae deletion strains, locus YBL105C, strain PKC1, hits give low values 0.973 | S. cerevisiae deletion strains, locus YBR135W, strain CKS1, hits give low values 0.973 | S. cerevisiae deletion strains, locus YBR136W, strain MEC1, hits give low values 0.967 | S. cerevisiae deletion strains, locus YBR160W, strain CDC28, hits give low values 0.969 | S. cerevisiae deletion strains, locus YDL017W, strain CDC7, hits give low values 0.964 | S. cerevisiae deletion strains, locus YDL028C, strain MPS1, hits give low values 0.974 | [1] 0.975 | S. cerevisiae deletion strains, locus YDL108W, strain KIN28, hits give low values 0.968 | S. cerevisiae deletion strains, locus YDL132W, strain cdc53, hits give low values 0.974 | S. cerevisiae deletion strains, locus YDL214C, strain PRR2, hits give low values 0.985 | S. cerevisiae deletion strains, locus YDR052C, strain DBF4, hits give low values 0.977 | S. cerevisiae deletion strains, locus YDR054C, strain cdc34, hits give low values 0.974 | S. cerevisiae deletion strains, locus YDR226W, strain ADK1, hits give low values 0.977 | S. cerevisiae deletion strains, locus YDR477W, strain SNF1, hits give low values 0.999 | S. cerevisiae deletion strains, locus YER123W, strain YCK3, hits give low values 0.945 | S. cerevisiae deletion strains, locus YER133W, strain GLC7, hits give low values 0.992 | S. cerevisiae deletion strains, locus YFL009W, strain cdc4, hits give low values 0.981 | S. cerevisiae deletion strains, locus YFL029C, strain CAK1, hits give low values 0.962 | S. cerevisiae deletion strains, locus YFR003C, strain YPI1, hits give low values 0.969 | S. cerevisiae deletion strains, locus YFR019W, strain FAB1, hits give low values 1 | S. cerevisiae deletion strains, locus YFR028C, strain CDC14, hits give low values 0.975 | S. cerevisiae deletion strains, locus YGR040W, strain KSS1, hits give low values 0.984 | S. cerevisiae deletion strains, locus YGR052W, strain FMP48, hits give low values 1 | S. cerevisiae deletion strains, locus YGR092W, strain DBF2, hits give low values 0.948 | [2] 0.867 | S. cerevisiae deletion strains, locus YHR079C, strain IRE1, hits give low values 0.885 | S. cerevisiae deletion strains, locus YHR082C, strain KSP1, hits give low values 1.09 | S. cerevisiae deletion strains, locus YHR205W, strain SCH9, hits give low values 0.949 | S. cerevisiae deletion strains, locus YIL147C, strain SLN1, hits give low values 0.971 | S. cerevisiae deletion strains, locus YJL095W, strain BCK1, hits give low values 0.953 | S. cerevisiae deletion strains, locus YJL128C, strain PBS2, hits give low values 0.942 | S. cerevisiae deletion strains, locus YJL157C, strain FAR1, hits give low values 1.01 | S. cerevisiae deletion strains, locus YJR016C, strain ILV3, hits give low values 0.984 | S. cerevisiae deletion strains, locus YJR066W, strain TOR1 (second series), hits give low values 1.04 | S. cerevisiae deletion strains, locus YJR066W, strain TOR1, hits give low values 1.05 | S. cerevisiae deletion strains, locus YKL048C, strain ELM1, hits give low values 0.977 | S. cerevisiae deletion strains, locus YKL067W, strain YNK1, hits give low values 0.992 | S. cerevisiae deletion strains, locus YKL101W, strain HSL1, hits give low values 0.97 | S. cerevisiae deletion strains, locus YKL193C, strain SDS22, hits give low values 0.973 | S. cerevisiae deletion strains, locus YKL203C, strain TOR2, hits give low values 1.02 | S. cerevisiae deletion strains, locus YLR133W, strain CKI1, hits give low values 0.999 | S. cerevisiae deletion strains, locus YLR403W, strain SFP1, hits give low values 1.04 | S. cerevisiae deletion strains, locus YML070W, strain DAK1, hits give low values 0.96 | S. cerevisiae deletion strains, locus YMR001C, strain CDC5, hits give low values 0.973 | S. cerevisiae deletion strains, locus YMR205C, strain PFK2 (second series), hits give low values 0.993 | S. cerevisiae deletion strains, locus YMR277W, strain FCP1, hits give low values 0.974 | S. cerevisiae deletion strains, locus YNL006W, strain LST8, hits give low values 0.966 | S. cerevisiae deletion strains, locus YNL020C, strain ARK1, hits give low values 0.998 | S. cerevisiae deletion strains, locus YNL161W, strain CBK1, hits give low values 0.984 | S. cerevisiae deletion strains, locus YNL183C, strain NPR1, hits give low values 1.01 | S. cerevisiae deletion strains, locus YNL207W, strain RIO2, hits give low values 0.978 | S. cerevisiae deletion strains, locus YNL222W, strain SSU72, hits give low values 0.973 | S. cerevisiae deletion strains, locus YNL307C, strain MCK1 (second series), hits give low values 0.989 | S. cerevisiae deletion strains, locus YOL078W, strain AVO1, hits give low values 0.974 | S. cerevisiae deletion strains, locus YOL136C, strain PFK27, hits give low values 0.968 | S. cerevisiae deletion strains, locus YOR061W, strain CKA2, hits give low values 1 | S. cerevisiae deletion strains, locus YOR119C, strain RIO1, hits give low values 1.07 | S. cerevisiae deletion strains, locus YOR231W, strain MKK1, hits give low values 0.92 | S. cerevisiae deletion strains, locus YOR329C, strain SCD5, hits give low values 0.967 | S. cerevisiae deletion strains, locus YPL031C, strain PHO85, hits give low values 0.978 | S. cerevisiae deletion strains, locus YPL153C, strain RAD53, hits give low values 0.991 | S. cerevisiae deletion strains, locus YPL204W, strain HRR25, hits give low values 0.959 | S. cerevisiae deletion strains, locus YPL209C, strain IPL1, hits give low values 0.973 | S. cerevisiae deletion strains, locus YPR025C, strain CCL1, hits give low values 0.968 | S. cerevisiae deletion strains, locus YPR106W, strain ISR1, hits give low values 0.99 | S. cerevisiae deletion strains, locus YPR111W, strain DBF20, hits give low values 1 | S. cerevisiae deletion strains, strain NNK1, hits give low values 0.975 | S. cerevisiae deletion strains, strain TSCII, hits give low values 0.975

O=C(O)CC(CC(=O)O)c1ccc(C(F)(F)F)cc1
inactive: S. cerevisiae deletion strains, locus YAL013W, strain DEP1, hits give low values 0.994 | S. cerevisiae deletion strains, locus YBR229C, strain ROT2, hits give low values 1 | S. cerevisiae deletion strains, locus YCL061C, strain MRC1, hits give low values 0.981 | [1] 0.999 | S. cerevisiae deletion strains, locus YDR150W, strain NUM1, hits give low values 0.938 | S. cerevisiae deletion strains, locus YEL061C, strain CIN8, hits give low values 1.01 | [3] 0.993 | S. cerevisiae deletion strains, locus YGR229C, strain SMI1, hits give low values 0.985 | [2] 1.03 | S. cerevisiae deletion strains, locus YHR087W, strain rtc3, hits give low values 1 | S. cerevisiae deletion strains, locus YJR043C, strain POL32, hits give low values 0.991 | S. cerevisiae deletion strains, locus YJR075W, strain HOC1, hits give low values 0.993 | S. cerevisiae deletion strains, locus YKL190W, strain CNB1, hits give low values 1 | S. cerevisiae deletion strains, locus YLR039C, strain RIC1, hits give low values 1.02 | S. cerevisiae deletion strains, locus YLR058C, strain SHM2 (second series), hits give low values 0.999 | S. cerevisiae deletion strains, locus YLR085C, strain ARP6, hits give low values 1.02 | S. cerevisiae deletion strains, locus YLR262C, strain YPT6, hits give low values 1.01 | S. cerevisiae deletion strains, locus YML094W, strain GIM5, hits give low values 1.02 | S. cerevisiae deletion strains, locus YMR219W, strain ESC1, hits give low values 0.999 | [4] 0.993 | S. cerevisiae deletion strains, locus YNL153C, strain GIM3, hits give low values 0.99 | S. cerevisiae deletion strains, locus YNL298W, strain CLA4 (second series), hits give low values 1.04 | S. cerevisiae deletion strains, locus YNL322C, strain KRE1, hits give low values 1.01 | S. cerevisiae deletion strains, locus YNR030W, strain Alg12, hits give low values 1.02 | S. cerevisiae deletion strains, locus YPL055C, strain LGE1, hits give low values 0.918 | S. cerevisiae deletion strains, locus YPL241C, strain CIN2, hits give low values 1.04 | S. cerevisiae deletion strains, locus YPR135W, strain CTF4, hits give low values 0.963 | S. cerevisiae strains, strain wild type, hits give low values 0.995

OC[C@H]1O[C@@H](n2cnc3cncnc32)[C@H](O)[C@@H]1O
inactive: S. cerevisiae deletion strains, locus YAL040C, strain CLN3, hits give low values 1.01 | S. cerevisiae deletion strains, locus YCL061C, strain MRC1 (second series), hits give low values 1.01 | S. cerevisiae deletion strains, locus YDR363W, strain ESC2, hits give low values 1 | S. cerevisiae deletion strains, locus YER002W, strain NOP16, hits give low values 1.01 | [3] 1.03 | [4] 0.997 | S. cerevisiae deletion strains, locus YMR307W, strain GAS1, hits give low values 1 | S. cerevisiae deletion strains, locus YNL128W, strain TEP1, hits give low values 1.03 | S. cerevisiae deletion strains, locus YNL175C, strain NOP13, hits give low values 1.02 | S. cerevisiae deletion strains, locus YNL197C, strain WHI3, hits give low values 1 | S. cerevisiae deletion strains, locus YNL224C, strain SQS1, hits give low values 1.02 | S. cerevisiae deletion strains, locus YOR083W, strain WHI5 (second series), hits give low values 1.07
